The panel holds about 83,000 compounds, 20% with a hit somewhere; the sample as a whole holds those more often.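 96-well plates, one dose, 48 hours. Percent growth reported; active if below 10.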 Calls of active or inactive are those of the source.
What was measured:
Experiment in all cases: NCI-60 one-dose screen, 48 h (100 = growth as untreated, 0 = no growth, -100 = all killed)
RPMI-8226 leukemia = settings: 10 µM unless noted
OVCAR-8 ovarian = settings: 10 µM unless noted
OVCAR-5 ovarian = settings: 10 µM unless noted
OVCAR-4 ovarian = settings: 10 µM unless noted
IGROV1 ovarian = settings: 10 µM unless noted
OVCAR-3 ovarian = settings: 10 µM unless noted
HS 578T breast = settings: 10 µM unless noted
NCI/ADR-RES ovarian = settings: 10 µM unless noted
T-47D breast = settings: 10 µM unless noted
BT-549 breast = settings: 10 µM unless noted
MDA-MB-435 melanoma = settings: 10 µM unless noted
SW-620 colon = settings: 10 µM unless noted
MCF7 breast = settings: 10 µM
HCT-116 colon = settings: 10 µM unless noted
HCC-2998 colon = settings: 10 µM unless noted
SK-OV-3 ovarian = settings: 10 µM unless noted
KM12 colon = settings: 10 µM unless noted

Measured: growth

COc1cc(/C=C2\CN(C)C/C(=C\c3cc(CN4CCOCC4)c(O)c(OC)c3)C2=O)cc(CN2CCOCC2)c1O
inactive: RPMI-8226 leukemia 47.7% | OVCAR-8 ovarian 20.1% | OVCAR-5 ovarian 88.7% | OVCAR-4 ovarian 58.9% | IGROV1 ovarian 57.8% | OVCAR-3 ovarian 22.2% | HS 578T breast 83.1% | NCI/ADR-RES ovarian 94.7% | T-47D breast 84.5% | BT-549 breast 94% | MDA-MB-435 melanoma 29.2% | SW-620 colon 48% | MCF7 breast 19.5% | HCT-116 colon 21.1% | HCC-2998 colon 91%

O=c1oc2ccc(F)cc2c(=O)n1-c1ccc(F)cc1F
active: RPMI-8226 leukemia 5.47% | SK-OV-3 ovarian -4.73% | OVCAR-3 ovarian 4.14% | T-47D breast -11.9%
inactive: OVCAR-8 ovarian 23.3% | OVCAR-5 ovarian 64.8% | OVCAR-4 ovarian 11.9% | HS 578T breast 12.8% | NCI/ADR-RES ovarian 18.9% | MDA-MB-435 melanoma 11.7% | SW-620 colon 31.7% | MCF7 breast 24.8% | HCT-116 colon 24.4% | HCC-2998 colon 22.8% | KM12 colon 12.6%

Nc1ccccc1-c1ccc(-c2ccc(Cl)cc2)c2c1[nH]c1ccccc12
inactive: RPMI-8226 leukemia 42.1% | OVCAR-8 ovarian 77% | OVCAR-5 ovarian 91.2% | OVCAR-4 ovarian 92.5% | SK-OV-3 ovarian 106% | OVCAR-3 ovarian 79% | HS 578T breast 82.4% | NCI/ADR-RES ovarian 77.2% | T-47D breast 60.4% | BT-549 breast 85.4% | MDA-MB-435 melanoma 91.2% | SW-620 colon 78.2% | MCF7 breast 68.7% | HCT-116 colon 52.8% | HCC-2998 colon 86.1% | KM12 colon 66.6%

Clc1ccc(Oc2ccc(Nc3ncnc4onc(-c5ccccc5)c34)cc2)c(Cl)c1
inactive: RPMI-8226 leukemia 90.8% | OVCAR-8 ovarian 97.7% | OVCAR-5 ovarian 101% | OVCAR-4 ovarian 81.5% | IGROV1 ovarian 94.5% | OVCAR-3 ovarian 109% | HS 578T breast 99.5% | NCI/ADR-RES ovarian 96.8% | T-47D breast 83.5% | BT-549 breast 90.2% | MDA-MB-435 melanoma 103% | SW-620 colon 99.5% | MCF7 breast 80.6% | HCT-116 colon 85.4% | HCC-2998 colon 103% | KM12 colon 103%

COc1ccc(C2C3=C(COC3=O)N(CCO)c3cc4c(cc32)OCCO4)cc1 (centres undefined)
active: MDA-MB-435 melanoma 1.1%
inactive: RPMI-8226 leukemia 99.9% | OVCAR-8 ovarian 84.6% | OVCAR-5 ovarian 99.8% | OVCAR-4 ovarian 98.8% | SK-OV-3 ovarian 86.5% | OVCAR-3 ovarian 50.4% | HS 578T breast 71.6% | NCI/ADR-RES ovarian 95.5% | T-47D breast 80.4% | SW-620 colon 55.2% | HCT-116 colon 77.2% | HCC-2998 colon 76.5% | KM12 colon 49%

Cn1cc(-c2ccc3ncc(-c4ccc(CC(=O)Nc5cc(C(C)(C)C)no5)cc4)nc3c2)cn1
inactive: RPMI-8226 leukemia 32.3% | OVCAR-8 ovarian 37% | OVCAR-5 ovarian 74.6% | OVCAR-4 ovarian 31.9% | IGROV1 ovarian 19.3% | OVCAR-3 ovarian 49.3% | HS 578T breast 25.9% | NCI/ADR-RES ovarian 43.7% | T-47D breast 25.5% | BT-549 breast 55.4% | MDA-MB-435 melanoma 28.8% | SW-620 colon 48.3% | MCF7 breast 30.2% | HCT-116 colon 24.4% | HCC-2998 colon 60.2%
active: KM12 colon 6.86%

CC(=O)c1ccc(NC(=O)Nc2ccc(S(=O)(=O)Nc3ccc(Cl)nn3)cc2)cc1
inactive: RPMI-8226 leukemia 108% | OVCAR-8 ovarian 98.7% | OVCAR-5 ovarian 95.3% | OVCAR-4 ovarian 110% | IGROV1 ovarian 99.5% | OVCAR-3 ovarian 108% | HS 578T breast 98.4% | NCI/ADR-RES ovarian 103% | T-47D breast 101% | BT-549 breast 107% | MDA-MB-435 melanoma 107% | SW-620 colon 104% | MCF7 breast 99.1% | HCT-116 colon 105% | HCC-2998 colon 107% | KM12 colon 103%

Fc1cccc(COc2ccc(Nc3ncnc4onc(-c5ccccc5)c34)cc2)c1
active: OVCAR-5 ovarian 9.86% | OVCAR-3 ovarian 0.458% | HS 578T breast -16.7% | MDA-MB-435 melanoma -54.7% | HCT-116 colon 8.15% | HCC-2998 colon 9.52% | KM12 colon 9.57%
inactive: RPMI-8226 leukemia 12.5% | OVCAR-8 ovarian 29.2% | OVCAR-4 ovarian 43.3% | IGROV1 ovarian 24.5% | NCI/ADR-RES ovarian 46.5% | T-47D breast 45.4% | BT-549 breast 12.8% | SW-620 colon 19.8% | MCF7 breast 14%

O=c1oc2ccc(Cl)cc2c(=O)n1-c1ccc(I)cc1F
active: RPMI-8226 leukemia -25.3% | OVCAR-8 ovarian 8.73% | SK-OV-3 ovarian 7.52% | OVCAR-3 ovarian 6.61% | HS 578T breast -0.395% | NCI/ADR-RES ovarian 5.51% | T-47D breast -6.79% | MDA-MB-435 melanoma -6.3% | SW-620 colon 7.19% | MCF7 breast 3.96% | HCT-116 colon 2% | KM12 colon -18.3%
inactive: OVCAR-5 ovarian 23.1% | OVCAR-4 ovarian 16.1% | HCC-2998 colon 16.2%

O=c1c2cc(F)ccc2sc2c(NCCN3CCCC3)nc3ccccc3c12
inactive: RPMI-8226 leukemia 33.9% | OVCAR-8 ovarian 63% | OVCAR-5 ovarian 72.1% | OVCAR-4 ovarian 54.2% | IGROV1 ovarian 61.7% | OVCAR-3 ovarian 48.8% | HS 578T breast 56.8% | NCI/ADR-RES ovarian 66.4% | T-47D breast 61.9% | BT-549 breast 86.7% | MDA-MB-435 melanoma 23.2% | SW-620 colon 19.1% | MCF7 breast 30.4% | HCT-116 colon 39.1% | HCC-2998 colon 30.9% | KM12 colon 39.5%

O=C(Nc1ccc(-c2nc3cc4ccccc4cc3[nH]2)cc1)c1cccc(Br)c1
active: OVCAR-8 ovarian 7.87%
inactive: RPMI-8226 leukemia 23% | OVCAR-5 ovarian 73.7% | OVCAR-4 ovarian 63.7% | SK-OV-3 ovarian 43.8% | OVCAR-3 ovarian 25.9% | HS 578T breast 83.5% | NCI/ADR-RES ovarian 39.2% | T-47D breast 54% | BT-549 breast 47.9% | MDA-MB-435 melanoma 30% | SW-620 colon 26.9% | MCF7 breast 27.5% | HCT-116 colon 64.6% | HCC-2998 colon 33.1% | KM12 colon 39.8%

CCN1C(=O)N(c2ccccc2)C2Nn3c(s/c(=C4\C(=O)N(C(C)C)c5ccccc54)c3=O)=NC21 (centres undefined)
inactive: RPMI-8226 leukemia 97.7% | OVCAR-8 ovarian 103% | OVCAR-5 ovarian 102% | OVCAR-4 ovarian 105% | IGROV1 ovarian 99.6% | OVCAR-3 ovarian 117% | HS 578T breast 99.7% | NCI/ADR-RES ovarian 109% | T-47D breast 102% | BT-549 breast 107% | MDA-MB-435 melanoma 99.7% | SW-620 colon 98.7% | MCF7 breast 98.8% | HCT-116 colon 105%

COC(=O)/C(CCC=C(C)C)=C1\[C@@H](OC(C)=O)C[C@@]2(C)[C@H]1C[C@@H](O)[C@H]1[C@@]3(C)CC[C@H](NCCCNCCCCNCCCN)[C@@H](C)[C@@H]3CC[C@@]12C
active: MDA-MB-435 melanoma 8.03%
inactive: RPMI-8226 leukemia 20.2% | OVCAR-8 ovarian 54.6% | OVCAR-5 ovarian 88.1% | OVCAR-4 ovarian 85.1% | IGROV1 ovarian 41.9% | OVCAR-3 ovarian 83% | HS 578T breast 82.7% | NCI/ADR-RES ovarian 65.9% | T-47D breast 57% | BT-549 breast 80.4% | SW-620 colon 55.8% | MCF7 breast 95.6% | HCT-116 colon 47.1% | HCC-2998 colon 52.1% | KM12 colon 21.7%

COC(=O)/C(CCC=C(C)C)=C1\[C@@H](OC(C)=O)C[C@@]2(C)[C@H]1CC(=O)N[C@H]1[C@@]3(C)CCNC(=O)[C@@H](C)[C@@H]3CC[C@@]12C
inactive: RPMI-8226 leukemia 97.8% | OVCAR-8 ovarian 98.3% | OVCAR-5 ovarian 102% | OVCAR-4 ovarian 101% | IGROV1 ovarian 105% | OVCAR-3 ovarian 107% | HS 578T breast 97.1% | NCI/ADR-RES ovarian 106% | T-47D breast 88.9% | BT-549 breast 107% | MDA-MB-435 melanoma 105% | SW-620 colon 103% | MCF7 breast 93% | HCT-116 colon 101% | HCC-2998 colon 103%

N#C/C(=C\c1c(-c2ccccc2)[nH]c2ccccc12)S(=O)(=O)c1ccccc1
inactive: OVCAR-8 ovarian 43.3% | OVCAR-5 ovarian 75.1% | OVCAR-4 ovarian 83% | SK-OV-3 ovarian 30.5% | HS 578T breast 15.9% | BT-549 breast 51.7% | SW-620 colon 28.6% | MCF7 breast 14% | HCT-116 colon 36.8% | HCC-2998 colon 57% | KM12 colon 25.1%
active: RPMI-8226 leukemia -43.1% | OVCAR-3 ovarian -27.9% | NCI/ADR-RES ovarian 7.91% | MDA-MB-435 melanoma 7.27%

N#Cc1c(N)nc2c(c1N)C(c1ccc(F)cc1)c1ccc(N)cc1O2 (centres undefined)
inactive: RPMI-8226 leukemia 103% | OVCAR-8 ovarian 97.5% | OVCAR-5 ovarian 99.1% | OVCAR-4 ovarian 96.7% | SK-OV-3 ovarian 119% | OVCAR-3 ovarian 118% | HS 578T breast 95.6% | NCI/ADR-RES ovarian 107% | T-47D breast 92.3% | BT-549 breast 93.8% | MDA-MB-435 melanoma 107% | SW-620 colon 108% | MCF7 breast 98.9% | HCT-116 colon 101% | HCC-2998 colon 112% | KM12 colon 91.2%

Brc1ccc(Oc2ccc(Nc3ncnc4onc(-c5ccccc5)c34)cc2)cc1
inactive: RPMI-8226 leukemia 90.3% | OVCAR-8 ovarian 97.8% | OVCAR-5 ovarian 105% | OVCAR-4 ovarian 88.2% | IGROV1 ovarian 96.5% | OVCAR-3 ovarian 119% | HS 578T breast 96.8% | NCI/ADR-RES ovarian 94.1% | T-47D breast 77.8% | BT-549 breast 102% | MDA-MB-435 melanoma 99.9% | SW-620 colon 100% | MCF7 breast 86.1% | HCT-116 colon 97.5% | HCC-2998 colon 95.5%

COC(=O)c1c2c(c(C)[n+]([O-])c1C)C(=O)C=C(NCc1ccc(F)c(F)c1)C2=O
active: RPMI-8226 leukemia -6.01% | OVCAR-8 ovarian -2.54% | OVCAR-5 ovarian -83.1% | OVCAR-4 ovarian -98.7% | IGROV1 ovarian -67.3% | OVCAR-3 ovarian -47.2% | HS 578T breast -20.4% | NCI/ADR-RES ovarian -17.5% | T-47D breast -42.5% | BT-549 breast -97.2% | MDA-MB-435 melanoma -92.2% | SW-620 colon -43% | MCF7 breast -65.7% | HCT-116 colon -53.9% | HCC-2998 colon -66.5% | KM12 colon -14.9%

O=C(CSc1nc2ccccc2c(=O)n1-c1ccccc1)Nc1ccc(C(=O)/C=C/c2ccc(Cl)cc2)cc1
inactive: RPMI-8226 leukemia 91.5% | OVCAR-8 ovarian 103% | OVCAR-5 ovarian 98.4% | OVCAR-4 ovarian 105% | IGROV1 ovarian 97.3% | OVCAR-3 ovarian 104% | HS 578T breast 106% | NCI/ADR-RES ovarian 106% | T-47D breast 107% | BT-549 breast 111% | MDA-MB-435 melanoma 103% | SW-620 colon 99.1% | MCF7 breast 85.1% | HCT-116 colon 102% | HCC-2998 colon 109% | KM12 colon 100%

— PubChem BioAssay (NCI)
